This is part of a sample that, as a whole, favours compounds with a hit. Of some 83,000 tested, about 20% had one in any assay.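 Treatment: one concentration, 48 hours, 96-well format. Scoring: percent growth, with anything below 10 considered active.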 Activity calls are given as the source filed them.
The compounds below were run on KM12 colon (assay: NCI-60 one-dose screen, 48 h (100 = growth as untreated, 0 = no growth, -100 = all killed)). Settings: 10 µM unless noted.
Experimental: Growth inhibition of the KM12 human tumor cell line is measured as a screen for anti-cancer activity. Cells are grown in 96 well plates and exposed to the test compound for 48 hours. Compounds are tested at a single concentration, which is 10^-5 M for most compounds. The reported endpoint is percent growth (GI% or GIPRCNT), where numbers from 0 - 100% represent growth inhibition, and numbers from -100% - 0 represent cell death. For example, a value of 40 represents 60% growth inhibition. A value of 0 means no net growth occurred over the course of the experiment. A value of -40 indicates 40% of cells at the beginning of the experiment died by the end of the experiment. A value of -100 means all cells are dead at the end of the experiment.
NCI-60 Human Tumor Cell Lines Screen was performed using the standard one-dose NCI protocol, which is described in more detail at https://dtp.cancer.gov/discovery_development/nci-60/default.htm.
Compounds with GIPRCNT values below 10 were considered active. Activity score was based on GIPRCNT using the following formula: […]
Score is 0 for GIPRCNT values of 100 or above, 50 for GIPRCNT values of 0, and 100 for GIPRCNT values of -100.

Compound | growth
CCC1(C)CC(CCNCc2ccccc2O)(c2ccc(C)cc2)CCO1 (stereo not given) | 107% (inactive)
COc1ccc2c(c1)c(-c1nc(-c3c[nH]c4ncccc34)cs1)cn2CCCCN1CCCCC1 | -62.9% (active)
CC12CCC(O)CC1=CCC1C2CCC2(C)C(O)CCC12 (stereo not given) | 105% (inactive)
Oc1ccc2c3c1OC1[C@@H](O)CC[C@@]4(O)[C@@H](C2)N(CC2CCC2)CC[C@]314 (stereo not given in full) | 104% (inactive)
C[Se]C(=O)c1ccccc1OC(C)=O | 88.9% (inactive)
[Au+].[N-]=C=O.c1ccc(CN2[CH-]N(Cc3ccccc3)C(c3ccccc3)=C2c2ccccc2)cc1 | 90.4% (inactive)
COc1ccc(/C=C\c2cc(OC)c(OC)c(OC)c2)c(NS(=O)(=O)c2ccc(C)cc2)c1O | 3.96% (active)
COC(C(=O)[C@@H](O)[C@@H](C)O)[C@@H]1Cc2cc3cc(O[C@H]4C[C@@H](O[C@H]5C[C@@H](O)[C@H](O)C(C)O5)[C@H](O)C(C)O4)c(C)c(O)c3c(O)c2C(=O)[C@H]1O[C@H]1C[C@@H](O[C@H]2C[C@@H](O[C@H]3C[C@@H](O)[C@@H](O)C(C)O3)[C@@H](O)C(C)O2)[C@H](O)C(C)O1 (stereo not given in full) | 4.05% (active)
O=C1C2CC=CCC2C(=O)N1SC(Cl)(Cl)Cl (stereo not given) | 103% (inactive)
CCCc1cc(O)c2c3c(c(=O)oc2c1)CN(C)CC3 | 35.7% (inactive)
CC(=O)O[C@H]1CC[C@H]2[C@@H]3CC=C4c5nc(-c6ccccc6)sc5CC[C@]4(C)[C@H]3CC[C@]12C | 42.3% (inactive)
O=C(O)c1ccc([S-])cc1.[Au+].c1ccc(CN2[CH-]N(Cc3ccccc3)C(c3ccccc3)=C2c2ccccc2)cc1 | -26.1% (active)
Nc1ncnc2n[nH]nc12 | 70.4% (inactive)
COc1ccc(/C=C\c2cc(OC)c(OC)c(OC)c2)cc1NC(=O)/C=C/c1cc(OC)c(OC)c(OC)c1 | 28.6% (inactive)
CNC12C3C4C1C1C2C3C41C(=O)N[C@H](C(=O)N(C)[C@H](C[C@@H](OC(C)=O)c1nc(C(=O)N[C@@H](Cc2ccccc2)C[C@H](C)C(=O)OC)cs1)C(C)C)C1CC1 (stereo not given in full) | -9.24% (active)
CC(=O)OCc1cc[c]([Hg][Cl])o1 | 91.8% (inactive)
Nc1ccc(Cl)cc1 | 102% (inactive)
Nc1ccc(OCCNS(=O)(=O)c2cccc(S(=O)(=O)F)c2)c(Cl)c1 | 101% (inactive)
CCC1CN1CCCCN1CC1CC (stereo not given) | 106% (inactive)
O=C(CC1(O)C(=O)N(Cc2ccccc2)c2ccc(Br)cc21)c1ccc(C(=O)NCC2CCC3(CC2)OOC2(CCCCC2)OO3)cc1 (stereo not given) | -57.5% (active)

Compound | growth
C/C1=C/C(=O)O[C@@H]2C[C@@H](CC[C@H](C)/C=C\C=C\CC1)O[C@@](O)([C@@H]1CSC(=O)N1CO)C2 | 62% (inactive)
COC(=O)[C@@H](C)C[C@H](Cc1ccccc1)NC(=O)c1cccc([C@@H](C[C@H](C(C)C)N(C)C(=O)[C@@H](NC(=O)[C@H]2CCCCN2C)C(C)C)OC(C)=O)n1 | 7.8% (active)
CNCc1cccnc1 | 104% (inactive)
COc1cc2ncnc(Nc3ccc(F)c(Cl)c3)c2cc1OCC(=O)N1CCN(C)CC1 | 96.4% (inactive)
CN1C(=O)C(=Cc2cn(Cc3ccccc3)c3ccccc23)C(=O)N(C)C1=O | 102% (inactive)
NC1CC2CCCCC2CC1(O)c1ccccc1 (stereo not given) | 99.7% (inactive)
Nc1nnnc2nc[nH]c12 | 25.6% (inactive)
c1ccc(CSC(c2ccccc2)c2ccccc2)cc1 | 106% (inactive)
COc1cccc(/C=C/[N+](=O)[O-])c1 | 15.6% (inactive)
c1ccc(Nc2nc(-c3ccccc3)c[se]2)cc1 | 71.8% (inactive)
CC12CCC3C(CCC4Cc5[nH]c6ccccc6c5CC43C)C1CCC2O (stereo not given) | 23.3% (inactive)
CCOC(=O)CCN(C)C1=Nc2ccc(Cl)cc2C(c2ccccc2)=[N+]([O-])C1 | 104% (inactive)
CCCCN1CCCC[C@@H]1C(=O)N[C@H](C(=O)N(C)[C@H](CCc1nc(C(=O)N[C@@H](Cc2ccccc2)C[C@H](C)C(=O)OC)cs1)C(C)C)[C@@H](C)CC | 28% (inactive)
COc1cc(/C=C\c2cc(OC)c(OC)c(OC)c2)cc(NS(=O)(=O)c2cccc(Cl)c2)c1OC | 5.83% (active)
COc1ccc(S(=O)(=O)Nc2c(/C=C\c3cc(OC)c(OC)c(OC)c3)ccc(OC)c2O)cc1OC | 4.9% (active)
CN1C(=O)C23CC4(C56CC78SSC(CO)(C(=O)N7C5Nc5ccccc56)N(C)C8=O)c5ccccc5NC4N2C(=O)C1(CO)SS3 (stereo not given) | -82.9% (active)
CCC(O)(CN)c1ccccc1 (stereo not given) | 103% (inactive)
CNC(=O)Oc1cccc(C(F)(F)F)c1 | 110% (inactive)
CN1CCC(c2c[nH]c3ccccc23)C1 (stereo not given) | 107% (inactive)
O=C(CC1(O)C(=O)Nc2ccc(Cl)cc21)c1ccc(C(=O)NCC2CCC3(CC2)OOC2(CCCCC2)OO3)cc1 (stereo not given) | 9.65% (active)
